# Test results from the supplement of paper PMC8728848.
# The full list was thinned out, with the strongest signals kept by preference.
# B1: Sialidase (Vibrio cholerae), P37060 (protein)
# chain: GAMALFDYNATGDTEFDSPAKQGWMQDNTNNGSGVLTNADGMPAWLVQGIGGRAQWTYSLSTNQHAQASSFGWRMTTEMKVLSGGMITNYYANGTQRVLPIISLDSSGNLVVEFEGQTGRTVLATGTAATEYHKFELVFLPGSNPSASFYFDGKLIRDNIQPTASKQNMIVWGNGSSNTDGVAAYRDIKFEIQGDALNGSMALFDYNATGDTEFDSPAKQGWMQDNTNNGSGVLTNADGMPAWLVQGIGGRAQWTYSLSTNQHAQASSFGWRMTTEMKVLSGGMITNYYANGTQRVLPIISLDSSGNLVVEFEGQTGRTVLATGTAATEYHKFELVFLPGSNPSASFYFDGKLIRDNIQPTASKQNMIVWGNGSSNTDGVAAYRDIKFEIQGDLQALGMALFDYNATGDTEFDSPAKQGWMQDNTNNGSGVLTNADGMPAWLVQGIGGRAQWTYSLSTNQHAQASSFGWRMTTEMKVLSGGMITNYYANGTQRVLPIISLDSSGNLVVEFEGQTGRTVLATGTAATEYHKFELVFLPGSNPSASFYFDGKLIRDNIQPTASKQNMIVWGNGSSNTDGVAAYRDIKFEIQGD
# Legend:
# Assay in all cases: glycan array binding signal (z-score within array); higher = stronger binding
# Conditions in all cases: glycan notation: IUPAC condensed, linker removed
# [1] = biological target: Fuc(a1-2)[Gal(a1-3)]Gal(b1-4)Glc
# Summary of the method: (§1)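 Negative Z-scores can be read as non-binding. The Z-score is calculated within each array and then averaged across arrays of one protein sequence at different concentrations or buffers and across linkers. Arrays, 3228 in all, were curated from the Consortium for Functional Glycomics database and kept only where the protein sequence was available.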
# Fuc(a1-3)GlcNAc = biological target: Fuc(a1-3)GlcNAc
# Summary of the method: as §1
# [2] = biological target: Fuc(a1-3)[GalNAc(b1-4)]GlcNAc
# Summary of the method: as §1
# Gal(a1-3)GalNAc = biological target: Gal(a1-3)GalNAc
# Summary of the method: as §1
# Gal(b1-3)GalNAc = biological target: Gal(b1-3)GalNAc
# Summary of the method: as §1
# [3] = biological target: Gal(b1-3)GalNAc(b1-4)[Neu5Ac(a2-3)]Gal(b1-4)Glc
# Summary of the method: as §1
# [4] = biological target: Gal(b1-3)GlcNAc(b1-3)Gal(b1-4)GlcNAc
# Summary of the method: as §1
# [5] = biological target: Gal(b1-3)[Fuc(a1-4)]GlcNAc
# Summary of the method: as §1
# Gal3S(b1-3)GalNAc = biological target: Gal3S(b1-3)GalNAc
# Summary of the method: as §1
# Gal6S(b1-4)GlcNAc = biological target: Gal6S(b1-4)GlcNAc
# Summary of the method: as §1
# [6] = biological target: GalNAc(b1-4)GlcNAc(b1-2)Man(a1-3)[GalNAc(b1-4)GlcNAc(b1-2)Man(a1-6)]Man(b1-4)GlcNAc(b1-4)GlcNAc
# Summary of the method: as §1
# GlcA(b1-6)Gal = biological target: GlcA(b1-6)Gal
# Summary of the method: as §1
# [7] = biological target: GlcNAc(a1-4)Gal(b1-4)GlcNAc(b1-3)Gal(b1-4)Glc
# Summary of the method: as §1
# [8] = biological target: GlcNAc(b1-2)Man(a1-3)[GlcNAc(b1-2)Man(a1-6)]Man(b1-4)GlcNAc(b1-4)[Fuc(a1-6)]GlcNAc
# Summary of the method: as §1
# [9] = biological target: GlcNAc(b1-3)Gal(b1-4)GlcNAc(b1-3)Gal(b1-4)GlcNAc
# Summary of the method: as §1
# [10] = biological target: GlcNAc(b1-4)GlcNAc(b1-4)GlcNAc(b1-4)GlcNAc(b1-4)GlcNAc
# Summary of the method: as §1
# Kdn(a2-3)Gal(b1-3)GalNAc = biological target: Kdn(a2-3)Gal(b1-3)GalNAc
# Summary of the method: as §1
# [11] = biological target: Man(a1-2)Man(a1-3)[Man(a1-2)Man(a1-6)]Man(a1-6)[Man(a1-2)Man(a1-2)Man(a1-3)]Man(b1-4)GlcNAc(b1-4)GlcNAc
# Summary of the method: as §1
# Man(a1-3)[Man(a1-6)]Man = biological target: Man(a1-3)[Man(a1-6)]Man
# Summary of the method: as §1
# [12] = biological target: Neu5Ac(a2-3)Gal(b1-3)GalNAc(b1-3)Gal(a1-4)Gal(b1-4)Glc
# Summary of the method: as §1
# [13] = biological target: Neu5Ac(a2-3)Gal(b1-3)[Fuc(a1-4)]GlcNAc(b1-3)Gal(b1-3)[Fuc(a1-4)]GlcNAc
# Summary of the method: as §1
# [14] = biological target: Neu5Ac(a2-3)Gal(b1-3)[Neu5Ac(a2-6)]GalNAc
# Summary of the method: as §1
# [15] = biological target: Neu5Ac(a2-3)Gal(b1-4)GlcNAc(b1-2)Man(a1-3)[Neu5Ac(a2-6)Gal(b1-4)GlcNAc(b1-2)Man(a1-6)]Man(b1-4)GlcNAc(b1-4)GlcNAc
# Summary of the method: as §1
# [16] = biological target: Neu5Ac(a2-3)Gal(b1-4)GlcNAc(b1-3)Gal(b1-4)GlcNAc
# Summary of the method: as §1
# [17] = biological target: Neu5Ac(a2-3)Gal(b1-4)GlcNAc6S
# Summary of the method: as §1
# [18] = biological target: Neu5Ac(a2-3)Gal(b1-4)[Fuc(a1-3)]GlcNAc(b1-6)[Neu5Ac(a2-3)Gal(b1-3)]GalNAc
# Summary of the method: as §1
# [19] = biological target: Neu5Ac(a2-3)Gal6S(b1-4)GlcNAc
# Summary of the method: as §1
# [20] = biological target: Neu5Ac(a2-6)Gal(b1-4)GlcNAc(b1-2)Man(a1-6)Man(b1-4)GlcNAc(b1-4)GlcNAc
# Summary of the method: as §1
# [21] = biological target: Neu5Ac(a2-8)Neu5Ac(a2-3)[GalNAc(b1-4)]Gal(b1-4)Glc
# Summary of the method: as §1
# [22] = biological target: Neu5Ac(a2-8)Neu5Ac(a2-8)Neu5Ac
# Summary of the method: as §1
binder,measurement,setting,value
B1,glycan array binding signal (z-score),[1],-0.115
same,glycan array binding signal (z-score),Fuc(a1-3)GlcNAc,-0.622
same,glycan array binding signal (z-score),[2],-0.6
same,glycan array binding signal (z-score),Gal(a1-3)GalNAc,-0.472
same,glycan array binding signal (z-score),Gal(b1-3)GalNAc,-0.469
same,glycan array binding signal (z-score),[3],0.396
same,glycan array binding signal (z-score),[4],-0.474
same,glycan array binding signal (z-score),[5],-0.364
same,glycan array binding signal (z-score),Gal3S(b1-3)GalNAc,-0.567
same,glycan array binding signal (z-score),Gal6S(b1-4)GlcNAc,-0.619
same,glycan array binding signal (z-score),[6],-0.622
same,glycan array binding signal (z-score),GlcA(b1-6)Gal,-0.085
same,glycan array binding signal (z-score),[7],-0.574
same,glycan array binding signal (z-score),[8],-0.267
same,glycan array binding signal (z-score),[9],0.631
same,glycan array binding signal (z-score),[10],-0.605
same,glycan array binding signal (z-score),Kdn(a2-3)Gal(b1-3)GalNAc,-0.286
same,glycan array binding signal (z-score),[11],0.193
same,glycan array binding signal (z-score),Man(a1-3)[Man(a1-6)]Man,-0.644
same,glycan array binding signal (z-score),[12],-0.275
same,glycan array binding signal (z-score),[13],5.53
same,glycan array binding signal (z-score),[14],2.8
same,glycan array binding signal (z-score),[15],6.62
same,glycan array binding signal (z-score),[16],4.64
same,glycan array binding signal (z-score),[17],2.73
same,glycan array binding signal (z-score),[18],0.955
same,glycan array binding signal (z-score),[19],6.38
same,glycan array binding signal (z-score),[20],1.84
same,glycan array binding signal (z-score),[21],-0.257
same,glycan array binding signal (z-score),[22],0.113
